Values joined by “and” are separate entries in the source; they are usually repeats but may differ in a detail not shown here. Equal values may be shown once. In all, about 5,500 compounds went through this assay and about 2,000 (36%) were called active. Not shown: some 18% with an inconclusive outcome. Cut-off read from the data, not from the text of the source: active = normalized growth mostly below about 0.91 (no sharp cut-off); inconclusive = no clear call, values can overlap the other calls; inactive = mostly above about 0.92. Some of the results follow.
Test: chemical genetic growth profiling, strain panel (AID 1159580);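 note: tested at 20 µM; growth read once vehicle control cultures reached saturation at 30 °C; 1 = growth at the plate median or of vehicle wells; lower values mean less growth of the strain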
Settings: S. cerevisiae deletion strains, growth OD

Measured: normalized growth

CCOC(=O)[C@H](CCc1ccccc1)N[C@@H](C)C(=O)N1Cc2ccccc2C[C@H]1C(=O)O
inactive: locus YAL021C, strain ccr4, stronger effect = lower value 0.993 | locus YAL026C, strain drs2, stronger effect = lower value 0.981 | locus YAL030W, strain snc1, stronger effect = lower value 1 | locus YBL061C, strain skt5, stronger effect = lower value 0.99 | locus YBR009C, strain hhf1, stronger effect = lower value 1.02 | locus YBR021W, strain FUR4, stronger effect = lower value 1.01 | locus YBR023C, strain chs3, stronger effect = lower value 0.984 | locus YBR171W, strain sec66, stronger effect = lower value 0.997 | locus YBR229C, strain ROT2, stronger effect = lower value 1 | locus YBR231C, strain swc5, stronger effect = lower value 1 | locus YBR279W, strain paf1, stronger effect = lower value 0.98 | locus YCL011C, strain gbp2, stronger effect = lower value 0.998 | locus YCL016C, strain dcc1, stronger effect = lower value 0.963 | locus YCL029C, strain bik1, stronger effect = lower value 1.01 | locus YCL061C, strain MRC1, stronger effect = lower value 1.01 | locus YCL069W, strain vba3, stronger effect = lower value 0.986 | locus YCR088W, strain abp1, stronger effect = lower value 1 | locus YDL005C, strain med2, stronger effect = lower value 1.01 | locus YDL035C, strain GPR1, stronger effect = lower value 1.02 | locus YDL040C, strain nat1, stronger effect = lower value 1 | locus YDL074C, strain BRE1, stronger effect = lower value 0.996 | locus YDL101C, strain DUN1, stronger effect = lower value 1.01 | locus YDL134C, strain PPH21, stronger effect = lower value 1 | locus YDL185W, strain tfp1, stronger effect = lower value 1.01 | locus YDL192W, strain arf1, stronger effect = lower value 1.01 | locus YDR001C, strain nth1, stronger effect = lower value 1 | locus YDR069C, strain doa4, stronger effect = lower value 1 | locus YDR101C, strain arx1, stronger effect = lower value 0.999 | locus YDR137W, strain rgp1, stronger effect = lower value 0.983 | locus YDR159W, strain sac3, stronger effect = lower value 0.964 | locus YDR162C, strain NBP2, stronger effect = lower value 1.01 | locus YDR195W, strain ref2 0.965 | locus YDR297W, strain sur2, stronger effect = lower value 1.01 | locus YDR318W, strain mcm21, stronger effect = lower value 1.01 | locus YDR334W, strain swr1, stronger effect = lower value 1.02 | locus YDR335W, strain msn5, stronger effect = lower value 0.984 | locus YDR388W, stronger effect = lower value 1.01 | locus YDR392W, strain spt3, stronger effect = lower value 0.931 | locus YDR502C, strain sam2, stronger effect = lower value 1.03 | locus YEL003W, strain gim4, stronger effect = lower value 1.02 | locus YEL037C, strain rad23, stronger effect = lower value 1.01 | locus YEL061C, strain CIN8 (second series), stronger effect = lower value 1.03 | locus YEL061C, strain CIN8, stronger effect = lower value 1.01 | locus YER015W, strain faa2, stronger effect = lower value 1.01 | locus YER016W, strain bim1, stronger effect = lower value 1.02 | locus YER110C, stronger effect = lower value 1.01 | locus YER111C, strain swi4, stronger effect = lower value 0.989 | locus YER155C, strain BEM2 (second series), stronger effect = lower value 1.06 | locus YER155C, strain BEM2, stronger effect = lower value 0.995 | locus YER167W, strain BCK2, stronger effect = lower value 1.01 | locus YFR010W, strain ubp6, stronger effect = lower value 0.998 | locus YGL078C, strain dbp3, stronger effect = lower value 1.01 | locus YGL086W, strain mad1, stronger effect = lower value 1 | locus YGL167C, strain pmr1, stronger effect = lower value 1 | locus YGL173C, strain kem1, stronger effect = lower value 0.993 | locus YGL227W, strain vid30, stronger effect = lower value 0.986 | locus YGL240W, strain doc1, stronger effect = lower value 1.02 | locus YGL248W, strain PDE1, stronger effect = lower value 1 | locus YGL253W, strain hxk2, stronger effect = lower value 0.926 | locus YGR078C, strain PAC10, stronger effect = lower value 1 | locus YGR135W, strain pre9, stronger effect = lower value 1.03 | locus YGR229C, strain SMI1, stronger effect = lower value 1.02 | locus YGR252W, strain gcn5, stronger effect = lower value 0.999 | locus YHR013C, strain ard1, stronger effect = lower value 0.953 | locus YHR027C, strain rpn1, stronger effect = lower value 1.01 | locus YHR030C, strain SLT2, stronger effect = lower value 1.01 and 0.988 | locus YHR079C, strain IRE1 (second series), stronger effect = lower value 1.01 | locus YHR079C, strain IRE1, stronger effect = lower value 0.976 | locus YHR094C, strain hxt1, stronger effect = lower value 1 | locus YHR129C, strain ARP1, stronger effect = lower value 1 | locus YHR142W, strain chs7, stronger effect = lower value 0.935 | locus YHR200W, strain rpn10, stronger effect = lower value 1.01 | locus YIL066C, strain RNR3, stronger effect = lower value 1.01 | locus YIL073C, strain SPO22, stronger effect = lower value 1.08 | locus YIL125W, strain kgd1, stronger effect = lower value 1 | locus YIR030C, strain dcg1, stronger effect = lower value 1.01 | locus YJL092W, strain hpr5, stronger effect = lower value 1.01 | locus YJL095W, strain BCK1 (second series), stronger effect = lower value 1.01 | locus YJL095W, strain BCK1, stronger effect = lower value 0.988 and 0.991 | locus YJL115W, strain asf1, stronger effect = lower value 1.01 | locus YJL129C, strain trk1, stronger effect = lower value 0.983 | locus YJL134W, strain LCB3, stronger effect = lower value 1.01 | locus YJL154C, strain vps35, stronger effect = lower value 1.02 | locus YJL164C, strain tpk1, stronger effect = lower value 1 | locus YJL166W, strain qcr8, stronger effect = lower value 1.03 | locus YJL168C, strain set2, stronger effect = lower value 1.01 | locus YJL187C, strain SWE1 (second series), stronger effect = lower value 1 | locus YJL187C, strain SWE1, stronger effect = lower value 1.01

From PubChem BioAssay AID1159580 (chemical genetic matrix, 2015)
